Reference: PubChem BioAssay
Unmarked numbers belong to inactive results. No rule for the calls is given here.

The molecules below were run against Pantothenate synthetase (Mycobacterium tuberculosis (strain ATCC 25618 / H37Rv)) (UniProt P9WIL5) (assay: Recombinant Mtb pantothenate synthetase (PanC) inhibitors, coupled enzyme, confirmatory (AID 375;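 also: 0% = full reaction with vehicle and 100% = no enzyme background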)). Details: coupled enzyme assay; at 10 µM, active compounds read high.
Chain of Pantothenate synthetase (Mycobacterium tuberculosis (strain ATCC 25618 / H37Rv)) (P9WIL5 whole entry, looked up): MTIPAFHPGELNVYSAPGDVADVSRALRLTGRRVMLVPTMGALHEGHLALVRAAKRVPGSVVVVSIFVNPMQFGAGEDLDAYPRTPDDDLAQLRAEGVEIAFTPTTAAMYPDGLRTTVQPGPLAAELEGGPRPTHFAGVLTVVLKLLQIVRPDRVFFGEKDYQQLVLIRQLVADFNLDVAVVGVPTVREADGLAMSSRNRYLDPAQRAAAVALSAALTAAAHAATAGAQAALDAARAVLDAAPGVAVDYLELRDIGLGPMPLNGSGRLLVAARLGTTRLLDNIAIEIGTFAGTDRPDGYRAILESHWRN

In order of falling inhibition:
1. O=C1C(C=NCCCn2ccnc2)=C(O)c2ccccc21  8%
2. CCCn1c(=N)n(CC(=O)c2cccs2)c2ccccc21  3%
3. Cc1ccccc1CN1CCN(CC(=O)NCc2ccccc2)C1=O  2%
4. CC1(C)CC(=O)C2=C(C1)OC(N)=C(C#N)C2C1CC=CCC1 (configuration not stated)  1%
5. COc1ccc(C2(C(=O)Nc3c(C)n(C)n(-c4ccccc4)c3=O)CCCC2)cc1OC  1%
6. COCCCNC(=O)CSc1nc2ccc(N3CCOCC3)cc2c(=O)n1CCc1ccccc1  0%
7. CN1C(=O)C(O)(CC(=O)c2ccccc2O)c2cc(Br)ccc21 (configuration not stated)  0%
8. O=[n+]1c2c(n([O-])c3c1CCCC3)CCCC2  0%
9. CCOCCCNC(=O)c1c[nH]c2ccc(S(=O)(=O)Nc3cccc(OC)c3)cc2c1=O  0%
10. NS(=O)(=O)c1ccc(CCNC(=O)CCC2COc3ccccc3O2)cc1 (configuration not stated)  0%
11. Nc1nc(-c2ccc(Cl)cc2)nn1C(=O)c1cccnc1  0%
12. O=C(CSc1nnc(-c2ccccc2F)o1)OCc1ccccc1  0%
13. Cc1cc(C(=O)NCc2cccnc2)n(-c2ccccc2)n1  0%
14. CCCc1ccc(S(=O)(=O)NCCc2ccncc2)cc1  0%
15. O=C(N1CCN(Cc2ccccc2)CC1)C12CC3CC(CC(C3)C1)C2  0%
16. COC(=O)c1cc2ccsc2n1CC(=O)Nc1cc(C)cc(C)c1  0%
17. Cc1c(C)n(C)c2ccc(C(=O)NCc3cccs3)cc12  0%
